# PubChem BioAssay (NCI)
# The panel holds about 83,000 compounds, 20% with a hit somewhere; the sample as a whole holds those more often.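 Cell lines were cultured in 96-well plates, exposed to a single compound concentration, and assessed for percent growth 48 hours later.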 A number with no mark means an inactive call. Activity calls are given as the source filed them. The calls were made as follows: active = growth percent below 10; inactive = the rest.
# Tests used:
# Test in all cases: NCI-60 one-dose screen, 48 h (100 = growth as untreated, 0 = no growth, -100 = all killed)
# Conditions in all cases: 10 µM
# SR leukemia = system: SR leukemia
# RPMI-8226 leukemia = system: RPMI-8226 leukemia
# OVCAR-8 ovarian = system: OVCAR-8 ovarian
# OVCAR-5 ovarian = system: OVCAR-5 ovarian
# OVCAR-4 ovarian = system: OVCAR-4 ovarian
# SK-OV-3 ovarian = system: SK-OV-3 ovarian
# IGROV1 ovarian = system: IGROV1 ovarian
# OVCAR-3 ovarian = system: OVCAR-3 ovarian
# HS 578T breast = system: HS 578T breast
# NCI/ADR-RES ovarian = system: NCI/ADR-RES ovarian
# T-47D breast = system: T-47D breast
# BT-549 breast = system: BT-549 breast
# MDA-MB-435 melanoma = system: MDA-MB-435 melanoma
# SW-620 colon = system: SW-620 colon
# MCF7 breast = system: MCF7 breast
# HCT-116 colon = system: HCT-116 colon
# KM12 colon = system: KM12 colon
# HCC-2998 colon = system: HCC-2998 colon
SMILES,growth (SR leukemia),growth (RPMI-8226 leukemia),growth (OVCAR-8 ovarian),growth (OVCAR-5 ovarian) [%],growth (OVCAR-4 ovarian),growth (SK-OV-3 ovarian) [%],growth (IGROV1 ovarian) [%],growth (OVCAR-3 ovarian) [%],growth (HS 578T breast) [%],growth (NCI/ADR-RES ovarian),growth (T-47D breast),growth (BT-549 breast),growth (MDA-MB-435 melanoma),growth (SW-620 colon) [%],growth (MCF7 breast),growth (HCT-116 colon),growth (KM12 colon),growth (HCC-2998 colon) [%]
CC[C@@]1(C(N)=O)CC2C=CC1C2 (stereo partly specified),85.8%,102%,106%,113,114%,103,123,132,118,113%,103%,104%,106%,113,99.5%,104%,119%,
CCOc1nc(-c2ccccc2)cc2c(O)c(C(=O)NC(C)C)[nH]c(=O)c12,94%,40.1%,103%,114,118%,98.6,65.4,100,82.5,96.8%,97.3%,147%,105%,96.1,98.9%,101%,106%,
COc1cc2ccnc(C=O)c2cc1OC,1.19% (active),50.6%,44.2%,93.1,80.9%,106,70.5,24.9,93.4,54.4%,60.7%,56.3%,31.1%,30.2,23.8%,9.15% (active),92.1%,
CCOc1nc(-c2ccccc2)cc2c(O)c(C(=O)N/N=C/c3ccc(OC)cc3)[nH]c(=O)c12,112%,82.2%,109%,125,98.3%,95.5,82.3,106,96.8,105%,80.9%,123%,113%,110,101%,109%,107%,
CCOC(=O)C1=C(Nc2ccc(OC)cc2)C(N)=NC1=N,4.05% (active),24.7%,54.5%,65.6,59.8%,34.1,65,17,48.5,28.4%,47.5%,56.2%,-43.1% (active),25.2,13.7%,34.5%,30.2%,
COc1ccc(-c2nc3sc(-c4ccccc4)c(-c4ccccc4)n3c2/C=C/c2ccc(F)cc2)cc1,90.5%,95.5%,85%,88.2,83.2%,91.1,115,94.1,95.8,103%,77.6%,112%,97.1%,95.5,73.8%,77.3%,90.7%,
COc1cc(N=C2C(=O)N(Cc3ccccc3)c3ccccc32)cc(OC)c1OC,74.5%,38.4%,96.6%,95,98.8%,101,86,84.4,82.9,94.6%,83.9%,106%,98.5%,103,93.8%,99.8%,96.1%,
Cc1cc(Cl)ccc1Nc1nc(C(F)(F)F)ccc1C(=O)N/N=C/c1ccccc1Cl,66%,50.5%,21.7%,30.8,29.2%,10.4,21.6,16.3,17.4,8.31% (active),22%,-12.1% (active),16.4%,19.9,16.2%,7.23% (active),14.8%,
Cc1ccccc1[P+](Cc1ccccc1)(c1ccccc1)c1ccccc1,2.45% (active),-27% (active),10%,52,8.97% (active),43.7,14.3,26.4,54.4,104%,-3.4% (active),10.3%,1% (active),30,10.4%,12.7%,8.7% (active),
Cc1ccc(/C(CS(=O)(=O)c2ccc(C)cc2)=N\O)cc1,83.7%,96.6%,97.2%,90.9,96.1%,112,102,118,113,106%,103%,,89%,106,91.3%,103%,115%,103
CCC(CCNc1cc(OC)cc2cccnc12)CN1C(=O)c2ccccc2C1=O (stereo unspecified),109%,95.1%,109%,111,16.9%,95.7,113,106,177,89.9%,32.7%,,107%,135,31.1%,99.5%,99%,105
O=C(NCc1cn(Cc2cccc(Oc3ccccc3)c2)nn1)c1cccnc1Nc1ccccc1,16.3%,52.7%,62.6%,89.1,74.9%,49.6,94.1,42.1,54.7,23.6%,72.3%,,-8.66% (active),40.8,18.1%,26.1%,29.5%,57.1
COc1ccc2nc(NC(=O)Nc3c(F)cccc3F)sc2c1,92%,87.6%,98.9%,108,99.6%,114,114,118,117,105%,106%,,99%,105,95.6%,102%,112%,102
COc1cc(-c2nc3ccccc3[nH]2)ccc1OCC(=O)N=Nc1c(O)[nH]c2ccccc12,-5.28% (active),25.8%,49.1%,109,76.4%,101,93.2,79.6,83.7,109%,32.6%,,79.1%,64.8,28%,31.6%,27%,96.1
O=C(Nc1cccc(Cl)c1)Nc1cc2ncncc2cc1OCc1cccc(F)c1,-1.31% (active),-0.539% (active),3.52% (active),29.6,22.4%,28.1,19,12.6,45.9,13.6%,-5.19% (active),,0.458% (active),23.9,6.04% (active),8.63% (active),9.08% (active),35.7
O=c1c2cccc3c(Nc4ccc(Br)cn4)ccc(c32)c2nc3ccccc3n12,52.9%,56.2%,103%,90.7,53.7%,94.3,48.9,94.1,81.2,93.5%,18.9%,,97%,94.8,4.15% (active),88.2%,77.2%,74.8
COc1ccc(NC(=O)CCn2cnc3c(cc(-c4ccccc4)n3-c3ccccc3)c2=O)cc1,95.7%,93.4%,102%,94.7,72.1%,58.1,78.9,98,46,63%,90.8%,92.2%,96%,,83.3%,91.4%,110%,96.3
O=NN(CCCl)C(=O)Nc1ccc(NC(=O)N(CCCl)N=O)cc1,2.28% (active),100%,93%,95.2,93.7%,105,85.9,111,104,98.7%,102%,,90.3%,66.1,86.4%,100%,103%,105
